About 79,000 compounds went through this panel and 15% of them were active in at least one assay; those are over-represented in the sample as a whole. Calls of active or inactive are those of the source. Rule as the data show it: active = growth inhibition above about 70%; inactive = the rest.

The first assay in a line: NCI Yeast Anticancer Drug Screen. Data for the CLN2oe strain (AID 163).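 Also: 0% = growth of vehicle-only control cultures.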 The settings on record: S. cerevisiae CLN2oe strain, at 1.2 µM, stronger effect = higher value. The gist of the method: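 Values reflect how much compound exposure reduced yeast growth, referenced to vehicle-exposed cells. Assay organism is a strain with a defined genetic change affecting cell-cycle control.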
Take `CS(=O)(=O)SCc1ccc([N+](=O)[O-])cc1`: the growth inhibition was -2% (inactive).

Take `Cc1csc(=S)n1OC(=O)NC1CCCCC1`: the growth inhibition is -6% (inactive).

With `CCOc1ccc(NC(=O)C2=C(C)NC(C)=C(C(=O)Nc3ccc(OCC)cc3)C2c2cccc([N+](=O)[O-])c2)cc1`, the growth inhibition is 0% (inactive).

As to `CC(C)(C)N=C(NO)c1ccccc1`, the growth inhibition is -9% (inactive).

Take `CCCCC/C(=C(\C#N)C(=O)OCC)c1ccccc1`: the growth inhibition is -2% (inactive).

Regarding `O=C(NCCCl)Sc1ccc(Cl)cc1`, the growth inhibition is -1% (inactive).

For the compound `O=C1Nc2ccc(Br)cc2C1=Nc1ccc2c(c1)OCO2`, the growth inhibition is 13% (inactive).

On to `CCC(C)OC(=O)Nc1ccc(C)c(NC(=O)OC(C)CC)c1` (stereo not drawn), for which the growth inhibition was 3% (inactive).

For the compound `O=C(O)c1cc2ccc(Cl)cc2c(O)c1C1=CCCCC1`, the growth inhibition is 17% (inactive).

As to `CN(C)Cc1cc(N=Nc2ccc(Cl)cc2)ccc1OC(=O)c1ccccc1`, the growth inhibition was 3% (inactive).

As to `CN1CCN(C(=O)/C=C/C(=O)c2ccccc2)CC1`, the growth inhibition is 3% (inactive).

Consider `CCCC/C=C/C(C)(C(=O)OCC)C(=O)OCC`, for which the growth inhibition is -3% (inactive).

Take `Cc1nc(-c2cc3cc([N+](=O)[O-])ccc3oc2=O)cs1`: the growth inhibition is -22% (inactive).

Turning to `Cc1nc2ccccc2nc1NNc1ccccc1`, the growth inhibition is -7% (inactive).

As to `CN(C)[C@@H]1C(=O)C(C(N)=O)=C(O)[C@@]2(O)C(=O)C3=C(O)c4c(O)cccc4C[C@H]3C[C@@H]12`, the growth inhibition is -7% (inactive).

`COc1ccc(NC(=O)CC2SC(=Nc3ccccc3C)NC2=O)c([N+](=O)[O-])c1` (stereo not drawn): the growth inhibition is 0% (inactive).

As to `COc1cc(O)c2c(c1O)C(=O)c1cc(C)ncc1C2=O`, the growth inhibition was 16% (inactive).

In the case of `CSc1nnc(SC)nn1`, the growth inhibition is 12% (inactive).

On to `COc1cc(/C=C2\CCC/C(=C\c3ccc(O)c(OC)c3)C2=O)ccc1O`, for which the growth inhibition was -7% (inactive).

As for `CN(C)CCNC(=O)c1cccc2cc([N+](=O)[O-])ccc12`, the growth inhibition is 15% (inactive).

Take `CCC(C)(C)c1ccc(Oc2cccc(C(=O)O)c2)cc1`: the growth inhibition was -4% (inactive).

With `CCCCCCSc1ncnc2[nH]ncc12`, the growth inhibition is -7% (inactive).

Consider `CC(=O)Nc1ccc(/C=C/[N+](=O)[O-])cc1`, for which the growth inhibition was -3% (inactive).

As for `CCOC(=O)c1[nH]n(-c2ccccc2)c(=O)c1C=NC(=S)C(N)=S`, the growth inhibition was -8% (inactive).

In the case of `CCCC(O)C1CC(C(C)C)CCC1C` (stereo not drawn), the growth inhibition was -3% (inactive).

For `O=[n+]1c2ccccc2n([O-])c2cc(Br)ccc21`, the growth inhibition is 6% (inactive).

Take `CN(C)CCNC(=O)c1cccc2c1Oc1c(cccc1[N+](=O)[O-])O2`: the growth inhibition is 24% (inactive).

As for `Nc1ncc(-c2ccc(Br)cc2)s1`, the growth inhibition is 21% (inactive).

`Cc1cc2cc3cc(C)c(N)cc3nc2cc1N`: the growth inhibition is -1% (inactive).

With `CC12C(=O)OC(=O)C(c3ccccc31)c1ccccc12`, the growth inhibition was -9% (inactive).

For `c1ccc2c(OCC3CO3)cccc2c1` (stereo not drawn), the growth inhibition was -4% (inactive).

Turning to `CCOC(=N)c1ccc(O)c(OC)c1`, the growth inhibition is -2% (inactive).

On to `Nc1cc(N)c(N=Nc2cccc3c(S(=O)(=O)O)cccc23)cc1N=Nc1cc([N+](=O)[O-])ccc1O`, for which the growth inhibition is 4% (inactive).

With `COC(=O)Oc1cc(Cl)c(Cl)cc1Cl`, the growth inhibition was -4% (inactive).

Regarding `O=C(O)C1CC(c2ccccc2)=NN1c1ccccc1` (stereo not drawn), the growth inhibition is -5% (inactive).

For the compound `COc1cc([C@@H]2c3cc4c(cc3[C@@H](Nc3ccc(NC(=O)c5cc([N+](=O)[O-])cn5C)cc3)[C@H]3COC(=O)[C@H]23)OCO4)cc(OC)c1O`, the growth inhibition was 19% (inactive).

`O=C(O)c1ccccc1/C=N/N=C1c2ccccc2-c2ccccc21`: the growth inhibition is -4% (inactive).

Consider `O=C1CC(=O)c2ccccc21`, for which the growth inhibition is -9% (inactive).

Consider `Nc1ncnc2c1ncn2C1OC(CO)CC1O` (stereo not drawn), for which the growth inhibition was 17% (inactive).

Staying with this assay, now noted: S. cerevisiae CLN2oe strain, at 3.7 µM, stronger effect = higher value.
Consider `CS(=O)(=O)SCc1ccc([N+](=O)[O-])cc1`, for which the growth inhibition was 7% (inactive).

As for `Cc1csc(=S)n1OC(=O)NC1CCCCC1`, the growth inhibition was 99% (active).

On to `CCOc1ccc(NC(=O)C2=C(C)NC(C)=C(C(=O)Nc3ccc(OCC)cc3)C2c2cccc([N+](=O)[O-])c2)cc1`, for which the growth inhibition was -2% (inactive).

`CC(C)(C)N=C(NO)c1ccccc1`: the growth inhibition is -7% (inactive).

With `CCCCC/C(=C(\C#N)C(=O)OCC)c1ccccc1`, the growth inhibition was -5% (inactive).

As for `O=C(NCCCl)Sc1ccc(Cl)cc1`, the growth inhibition was -2% (inactive).

As to `O=C1Nc2ccc(Br)cc2C1=Nc1ccc2c(c1)OCO2`, the growth inhibition was 15% (inactive).

Turning to `CCC(C)OC(=O)Nc1ccc(C)c(NC(=O)OC(C)CC)c1` (stereo not drawn), the growth inhibition was 2% (inactive).

As for `O=C(O)c1cc2ccc(Cl)cc2c(O)c1C1=CCCCC1`, the growth inhibition is -2% (inactive).

With `CN(C)Cc1cc(N=Nc2ccc(Cl)cc2)ccc1OC(=O)c1ccccc1`, the growth inhibition was -1% (inactive).

For the compound `CN1CCN(C(=O)/C=C/C(=O)c2ccccc2)CC1`, the growth inhibition is 6% (inactive).

For the compound `CCCC/C=C/C(C)(C(=O)OCC)C(=O)OCC`, the growth inhibition is -7% (inactive).

For `Cc1nc(-c2cc3cc([N+](=O)[O-])ccc3oc2=O)cs1`, the growth inhibition is 3% (inactive).

For the compound `Cc1nc2ccccc2nc1NNc1ccccc1`, the growth inhibition is -2% (inactive).

`CN(C)[C@@H]1C(=O)C(C(N)=O)=C(O)[C@@]2(O)C(=O)C3=C(O)c4c(O)cccc4C[C@H]3C[C@@H]12`: the growth inhibition is -15% (inactive).

Take `COc1ccc(NC(=O)CC2SC(=Nc3ccccc3C)NC2=O)c([N+](=O)[O-])c1` (stereo not drawn): the growth inhibition was -4% (inactive).

As for `COc1cc(O)c2c(c1O)C(=O)c1cc(C)ncc1C2=O`, the growth inhibition was 11% (inactive).

With `CSc1nnc(SC)nn1`, the growth inhibition was -6% (inactive).

Turning to `COc1cc(/C=C2\CCC/C(=C\c3ccc(O)c(OC)c3)C2=O)ccc1O`, the growth inhibition is -6% (inactive).

As to `CN(C)CCNC(=O)c1cccc2cc([N+](=O)[O-])ccc12`, the growth inhibition was 20% (inactive).

Turning to `CCC(C)(C)c1ccc(Oc2cccc(C(=O)O)c2)cc1`, the growth inhibition is -4% (inactive).

With `CCCCCCSc1ncnc2[nH]ncc12`, the growth inhibition is -8% (inactive).

On to `CC(=O)Nc1ccc(/C=C/[N+](=O)[O-])cc1`, for which the growth inhibition is -1% (inactive).

For the compound `CCOC(=O)c1[nH]n(-c2ccccc2)c(=O)c1C=NC(=S)C(N)=S`, the growth inhibition was -7% (inactive).

As to `CCCC(O)C1CC(C(C)C)CCC1C` (stereo not drawn), the growth inhibition was -3% (inactive).

Take `O=[n+]1c2ccccc2n([O-])c2cc(Br)ccc21`: the growth inhibition is 9% (inactive).

As for `CN(C)CCNC(=O)c1cccc2c1Oc1c(cccc1[N+](=O)[O-])O2`, the growth inhibition is 12% (inactive).

For the compound `Nc1ncc(-c2ccc(Br)cc2)s1`, the growth inhibition is 3% (inactive).

`Cc1cc2cc3cc(C)c(N)cc3nc2cc1N`: the growth inhibition is 8% (inactive).

For `CC12C(=O)OC(=O)C(c3ccccc31)c1ccccc12`, the growth inhibition was -8% (inactive).

With `c1ccc2c(OCC3CO3)cccc2c1` (stereo not drawn), the growth inhibition is -3% (inactive).

In the case of `CCOC(=N)c1ccc(O)c(OC)c1`, the growth inhibition is -5% (inactive).

On to `Nc1cc(N)c(N=Nc2cccc3c(S(=O)(=O)O)cccc23)cc1N=Nc1cc([N+](=O)[O-])ccc1O`, for which the growth inhibition is 16% (inactive).

With `COC(=O)Oc1cc(Cl)c(Cl)cc1Cl`, the growth inhibition is -3% (inactive).

Turning to `O=C(O)C1CC(c2ccccc2)=NN1c1ccccc1` (stereo not drawn), the growth inhibition is 17% (inactive).

For the compound `COc1cc([C@@H]2c3cc4c(cc3[C@@H](Nc3ccc(NC(=O)c5cc([N+](=O)[O-])cn5C)cc3)[C@H]3COC(=O)[C@H]23)OCO4)cc(OC)c1O`, the growth inhibition was 23% (inactive).

Regarding `O=C(O)c1ccccc1/C=N/N=C1c2ccccc2-c2ccccc21`, the growth inhibition was 0% (inactive).

For `O=C1CC(=O)c2ccccc21`, the growth inhibition is -1% (inactive).

`Nc1ncnc2c1ncn2C1OC(CO)CC1O` (stereo not drawn): the growth inhibition is 9% (inactive).

These data come from PubChem BioAssay (NCI).
